From PubChem BioAssay AID743398 (Broad Institute, 2014)
In all, about 300,000 compounds went through this assay and about 3,600 (1.2%) were called active. This is one part of a sample in which actives are shown more often than they occur. Cut-off read from the data, not from the text of the source: active = activation above about 30% (passing the limit was not always enough); inconclusive = no clear call, values can overlap the other calls.

Assay: activation of beta-catenin signaling reporter – cell-based, plate reader, single point, primary screen (AID 743398);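 note: 0% = neutral control wells and 100% = positive control wells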
Conditions: Wnt/beta-catenin reporter cell assay, activator, at 9.35 µM, hits give high values

SMILES | activation
CC(Cc1ccccc1)NC=O (stereo not given) | -1.03% (inactive)
COc1cc(OC)cc(C(=O)NCCN2CCC3(CC2)C(=O)NCN3c2ccccc2)c1 | 3.07% (inactive)
Brc1ccc2c(c1)CNCc1cnnn1-2 | -2.63% (inactive)
CC(=O)NC(=O)NC(C)Cc1ccccc1 (stereo not given) | -4.37% (inactive)
CC(Cc1ccccc1)NCCC(c1ccccc1)c1ccccc1 (stereo not given) | 42% (active)
